Assay results reported in PubChem BioAssay (Tox21).
Inconclusive results are not listed. Calls of active or inactive are those of the source. Calls come from the whole dose curve.

What follows are molecules tested against 5-hydroxytryptamine receptor 2A (Homo sapiens) (UniProt P28223) (assay: 5-hydroxytryptamine receptor 2A (HTR2A) small molecule antagonists, cell-based qHTS assay (AID 1963586; note: nearly all actives have a fitted effect of over 45% in size)). Details: HTR2A-CHO cells, DOI-induced calcium flux, fluorescence; series mostly up to 61.5 µM; activity, negative = inhibition: at the top concentration.
Chain of 5-hydroxytryptamine receptor 2A (Homo sapiens) (P28223 whole entry, looked up): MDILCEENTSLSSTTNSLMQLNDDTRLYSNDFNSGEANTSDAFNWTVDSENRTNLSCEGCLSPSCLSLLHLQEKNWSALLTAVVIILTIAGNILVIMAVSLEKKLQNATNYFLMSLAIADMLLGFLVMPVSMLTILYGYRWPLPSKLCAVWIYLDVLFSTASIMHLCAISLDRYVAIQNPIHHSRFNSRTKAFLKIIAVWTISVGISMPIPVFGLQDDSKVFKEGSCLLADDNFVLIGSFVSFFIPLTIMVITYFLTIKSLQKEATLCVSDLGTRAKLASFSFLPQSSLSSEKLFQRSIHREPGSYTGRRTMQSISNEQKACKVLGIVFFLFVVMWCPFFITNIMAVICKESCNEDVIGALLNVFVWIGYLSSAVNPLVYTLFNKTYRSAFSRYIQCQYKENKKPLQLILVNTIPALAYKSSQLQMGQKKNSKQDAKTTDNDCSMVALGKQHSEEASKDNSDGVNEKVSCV
From the text: National Center for Advancing Translational Sciences [NCATS]
Division of Preclinical Innovation [DPI]
U.S. Environmental Protection Agency [EPA]
National Institutes of Environmental Health Sciences [NIEHS]
National Toxicology Program [NTP]
U.S. Food and Drug Administration [FDA]
The HTR2A receptor is a subtype of the 5-HT2 receptor that belongs to the serotonin receptor family and is a G protein-coupled receptor (GPCR). The HTR2A-CHO cell line stably expressing human 5-hydroxytryptamine receptor 2A (HTR2A) can be used for screening antagonists of interactions between 5-HT2 and its ligands. The HTR2A-CHO calcium flux assay is a homogeneous fluorescence-based assay for detecting the intracellular calcium level using FDSS kinetic plate reader system.
Tox21 Assay Protocol Summary:
HTR2A-CHO cells were dispensed at 2000 cells/3uL/well in 1536-well black-clear bottom plates using a Multidrop Dispenser. After the assay plates were incubated at a 37 C/5% CO2 incubator for 18 h, 3 uL of Dye Loading Buffer was transferred to the assay plate by a Flying Reagent Dispenser. The assay plates were incubated at 37 C for 1h. For antagonist mode, 23 nL of compounds dissolved in DMSO, positive controls or DMSO only was transferred to the assay plate by a pin tool. After 5 min incubation at room temperature, 1.5 uL of 4-Iodo-2,5-dimethoxy-alpha-methylbenzeneethanamine hydrochloride (DOI) at 4nM was added to each well. The fluorescence intensity in the plates was measured using FDSS 7000EX kinetic plate reader for 3 min at 1 sec intervals.
% is set by controls: 0 for no effect and ±100 for the full control effect; potency is the fitted concentration of half-maximal effect.

**Q.** `CC(C)C(=O)OC(=O)C(C)C` was tested. Which “activity, negative = inhibition” value did it give?
**A.** -3.93% (inactive)

**Q.** Which “activity, negative = inhibition” value does the source give for `CCCOCCC` here?
**A.** -2.29% (inactive)

**Q.** Which “activity, negative = inhibition” value does the source give for `CO[Si](C)(C)OC` here?
**A.** 9.63% (inactive)

**Q.** Which “activity, negative = inhibition” value does the source give for `O=S(=O)(O)CC(O)CCl` (stereo not given) here?
**A.** 1.14% (inactive)

**Q.** Which “activity, negative = inhibition” value does the source give for `C=CC(C)(O)CC/C=C(/C)CCC=C(C)C` (stereo not given) here?
**A.** 1.28% (inactive)

**Q.** For `CC(CO)Oc1ccccc1` (stereo not given), which “activity, negative = inhibition” value is on record?
**A.** -51.3% (inactive)

**Q.** How did the “activity, negative = inhibition” value turn out when `CCOC=C(C(=O)OCC)C(=O)OCC` was run?
**A.** -4.93% (inactive)

**Q.** `CC(=C(CCOC(=O)C(C)C)SSC(CCOC(=O)C(C)C)=C(C)N(C=O)Cc1cnc(C)nc1N)N(C=O)Cc1cnc(C)nc1N` was tested. Which “activity, negative = inhibition” value did it give?
**A.** -8.24% [at 28.5 µM] (inactive)

**Q.** For `CC(C=O)Cc1ccc(C(C)(C)C)cc1` (stereo not given), which Potency is on record?
**A.** inactive

**Q.** `CC(C)CC(O)CC(C)C` was tested. Which “activity, negative = inhibition” value did it give?
**A.** -2.91% (inactive)

**Q.** Which “activity, negative = inhibition” value does the source give for `C/C=C/c1ccc(OC)c(OC)c1` here?
**A.** 2.58% (inactive)

**Q.** How did the “activity, negative = inhibition” value turn out when `[Cl][Dy]([Cl])[Cl]` was run?
**A.** -8.34% (inactive)

**Q.** Which “activity, negative = inhibition” value does the source give for `Nc1nc(=O)n([C@@H]2O[C@H](CO)[C@@H](O)[C@@H]2F)cc1I` here?
**A.** 20.4% [at 28.5 µM] (inactive)

**Q.** `CCOC(/C=C(\C)CCC=C(C)C)OCC` was tested. Which “activity, negative = inhibition” value did it give?
**A.** 0.371% (inactive)

**Q.** With `NCCOCCN` as the molecule, how does the “activity, negative = inhibition” value read?
**A.** -6.06% (inactive)

**Q.** `CCCCC(CC)COC(C)=O` (stereo not given) was tested. Which Potency did it give?
**A.** inactive

**Q.** How did the “activity, negative = inhibition” value turn out when `Cc1ccc(S(=O)(=O)NC(=O)NC2CCCCCCC2)cc1` was run?
**A.** 2.86% [at 28.5 µM] (inactive)

**Q.** `CC(Cl)COP(=O)(OCC(C)Cl)OCC(C)Cl` (stereo not given) was tested. Which “activity, negative = inhibition” value did it give?
**A.** -4.59% (inactive)

**Q.** `CN(C)Cc1ccccc1O` was tested. Which “activity, negative = inhibition” value did it give?
**A.** 6.41% (inactive)

**Q.** For `C/C(Cl)=C/CCl`, which “activity, negative = inhibition” value is on record?
**A.** 7.14% (inactive)

**Q.** `CN(C)c1cc(NC(=O)CNC(C)(C)C)c(O)c2c1C[C@H]1C[C@H]3[C@H](N(C)C)C(=O)C(C(N)=O)=C(O)[C@@]3(O)C(=O)C1=C2O` was tested. Which “activity, negative = inhibition” value did it give?
**A.** -2.54% [at 28.5 µM] (inactive)

**Q.** How did the “activity, negative = inhibition” value turn out when `CCOc1ncc(F)c(=O)[nH]1` was run?
**A.** -0.802% [at 28.5 µM] (inactive)

**Q.** How did the “activity, negative = inhibition” value turn out when `Cc1ncsc1CCO` was run?
**A.** -1.72% (inactive)

**Q.** With `Nc1c(Br)cc([N+](=O)[O-])cc1Br` as the molecule, how does the “activity, negative = inhibition” value read?
**A.** -13.3% (inactive)

**Q.** Which “activity, negative = inhibition” value does the source give for `CCc1cccc(CC)c1NC(=O)C(=O)O` here?
**A.** -8.61% (inactive)

**Q.** Which “activity, negative = inhibition” value does the source give for `CC(C)CC(O)Cc1ccccc1` (stereo not given) here?
**A.** 1.01% (inactive)

**Q.** Which “activity, negative = inhibition” value does the source give for `CC1=CC[C@@]23C[C@@H]1C(C)(C)[C@@H]2CC[C@H]3C` here?
**A.** -4.68% (inactive)

**Q.** For `IC(I)I`, which Potency is on record?
**A.** inactive

**Q.** `OCCN1CCN(CCCN2c3ccccc3C=Cc3ccccc32)CC1` was tested. Which Potency did it give?
**A.** 16.3 µM (active)

**Q.** With `CC(=O)Oc1ccccc1C(=O)Nc1ncc([N+](=O)[O-])s1` as the molecule, how does the Potency read?
**A.** inactive

**Q.** `N#CCC(=O)O` was tested. Which Potency did it give?
**A.** inactive

**Q.** For `CN(C)CCCNCCC#N`, which “activity, negative = inhibition” value is on record?
**A.** -2.8% (inactive)

**Q.** Which “activity, negative = inhibition” value does the source give for `Cc1ccc(S(=O)(=O)NC2CCCCC2)cc1` here?
**A.** -14.7% (inactive)

**Q.** With `N=C(N)c1ccccc1` as the molecule, how does the “activity, negative = inhibition” value read?
**A.** 0.763% (inactive)

**Q.** Which “activity, negative = inhibition” value does the source give for `Cc1onc(-c2ccccc2)c1C(=O)Cl` here?
**A.** -18.9% [at 28.5 µM] (inactive)

**Q.** Which “activity, negative = inhibition” value does the source give for `CC(C)CCCO` here?
**A.** 17.9% (inactive)

**Q.** With `CNC(=O)c1c(I)c(NC(C)=O)c(I)c(C(=O)O)c1I` as the molecule, how does the “activity, negative = inhibition” value read?
**A.** -0.638% [at 28.5 µM] (inactive)

**Q.** `C/C=C/CO` was tested. Which “activity, negative = inhibition” value did it give?
**A.** -3.77% (inactive)

**Q.** With `CCCC(=O)C(C)=O` as the molecule, how does the “activity, negative = inhibition” value read?
**A.** 0.0351% (inactive)

**Q.** Which “activity, negative = inhibition” value does the source give for `CC(C)(C)c1ccc(C=O)cc1` here?
**A.** 50.9% (inactive)
